Common to all, as to parameters: scale not given: direction of the effect not stated beside the values
The target in assay [1] is Protein translocase subunit SecA (Escherichia coli (strain K12)) (UniProt P10408). Nature of the assay: Assay to Identify E. coli SecA ATPase Inhibitors. As to conditions: 30 µM. The assay is classed as functional.
The target in assay [2] is T1, Ubiquitin-activating enzyme e1, putative (Leishmania donovani (strain BPK282A1)) (UniProt E9BSI1).
T1 sequence (whole entry): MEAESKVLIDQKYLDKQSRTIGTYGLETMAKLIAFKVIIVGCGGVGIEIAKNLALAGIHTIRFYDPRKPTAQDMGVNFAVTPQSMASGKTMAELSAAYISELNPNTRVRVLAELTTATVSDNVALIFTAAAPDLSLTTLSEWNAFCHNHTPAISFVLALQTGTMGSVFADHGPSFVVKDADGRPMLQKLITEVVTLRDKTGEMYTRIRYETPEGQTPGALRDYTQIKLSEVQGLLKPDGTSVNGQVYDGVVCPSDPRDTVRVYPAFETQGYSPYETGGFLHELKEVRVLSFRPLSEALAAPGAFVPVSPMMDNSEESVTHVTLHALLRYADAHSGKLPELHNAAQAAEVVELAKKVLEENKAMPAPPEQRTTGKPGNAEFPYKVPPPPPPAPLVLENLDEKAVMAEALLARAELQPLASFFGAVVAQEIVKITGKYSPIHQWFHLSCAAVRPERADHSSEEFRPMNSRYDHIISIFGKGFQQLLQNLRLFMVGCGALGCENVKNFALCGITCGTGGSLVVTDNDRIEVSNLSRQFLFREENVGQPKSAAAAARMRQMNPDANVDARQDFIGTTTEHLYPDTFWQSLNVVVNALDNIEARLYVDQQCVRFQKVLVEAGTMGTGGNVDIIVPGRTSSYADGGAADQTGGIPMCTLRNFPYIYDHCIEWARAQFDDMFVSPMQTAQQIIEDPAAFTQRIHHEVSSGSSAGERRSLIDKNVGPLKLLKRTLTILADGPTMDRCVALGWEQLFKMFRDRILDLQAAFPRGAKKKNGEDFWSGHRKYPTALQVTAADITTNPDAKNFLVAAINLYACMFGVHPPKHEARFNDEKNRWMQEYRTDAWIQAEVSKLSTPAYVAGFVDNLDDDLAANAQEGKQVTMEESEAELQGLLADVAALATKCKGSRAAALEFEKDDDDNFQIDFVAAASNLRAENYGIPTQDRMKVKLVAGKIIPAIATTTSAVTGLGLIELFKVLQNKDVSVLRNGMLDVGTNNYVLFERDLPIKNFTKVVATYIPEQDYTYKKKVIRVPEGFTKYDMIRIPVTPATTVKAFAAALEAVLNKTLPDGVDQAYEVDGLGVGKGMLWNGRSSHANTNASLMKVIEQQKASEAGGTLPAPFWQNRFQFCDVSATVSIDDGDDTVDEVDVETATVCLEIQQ
Nature of the assay: Leishmania donovani Ubiquitin Activating Enzyme (LdE1). The assay is classed as functional. As to conditions: 30 µM.

Assay [3] has as its target T2, Aspartate--tRNA(Asp/Asn) ligase (Mycobacterium tuberculosis (strain ATCC 25618 / H37Rv)) (UniProt P9WFW3). Note: in the data most compounds retested in dose-response had high values.
T2 sequence (whole entry): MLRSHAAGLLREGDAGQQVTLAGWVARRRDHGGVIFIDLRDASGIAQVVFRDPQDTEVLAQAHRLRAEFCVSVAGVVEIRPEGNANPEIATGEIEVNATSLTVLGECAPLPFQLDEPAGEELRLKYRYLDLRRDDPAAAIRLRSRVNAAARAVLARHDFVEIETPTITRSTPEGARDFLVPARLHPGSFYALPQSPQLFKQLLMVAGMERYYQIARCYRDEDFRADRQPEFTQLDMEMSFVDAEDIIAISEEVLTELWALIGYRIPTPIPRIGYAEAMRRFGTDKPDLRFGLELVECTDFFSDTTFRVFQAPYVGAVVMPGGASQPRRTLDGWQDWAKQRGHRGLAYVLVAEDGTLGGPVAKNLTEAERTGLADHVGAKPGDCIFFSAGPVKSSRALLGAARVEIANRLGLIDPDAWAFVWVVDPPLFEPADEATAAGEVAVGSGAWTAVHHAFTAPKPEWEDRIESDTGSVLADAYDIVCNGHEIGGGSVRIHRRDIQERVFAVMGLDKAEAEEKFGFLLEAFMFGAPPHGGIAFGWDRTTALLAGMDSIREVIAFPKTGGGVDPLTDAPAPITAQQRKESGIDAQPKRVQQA
Nature of the assay: Assay for Asp RNA synthetase-1 from Mycobacterium tuberculosis. Type of assay: functional. As to conditions: 30 µM.

Assay [4] deals with AMP-activated protein kinase, AMPK (Homo sapiens) (UniProt P54646+O43741+P54619+Q9UGJ0+Q9Y478+Q13131+Q9UGI9). Nature of the assay: AMP-dependent Kinase enzyme assay. An in vitro enzyme assay that detects ADP turnover that is directly proportional to AMPK activity. This uses naive AMPK that is activated during the assay with MK-8722. The assay is classed as functional. As to conditions: 30 µM.

In assay [5] the target is Sialic acid-binding Ig-like lectin 9 (Homo sapiens) (UniProt Q9Y336). As to the kind of experiment: Hs-Siglec9 ALPHAscreen SOP 20170721. As to conditions: 10 µM.
For the next assay, the system named is Trypanosoma cruzi. As to the kind of experiment: Trypanosoma cruzi phosphomannomutase and mannose-1-phosphate guanylyltransferase assay. As to conditions: 10 µM. The assay is classed as functional.
Assay [6] concerns the target T3, Arginase-2, mitochondrial (Homo sapiens) (UniProt P78540).
T3 sequence (whole entry): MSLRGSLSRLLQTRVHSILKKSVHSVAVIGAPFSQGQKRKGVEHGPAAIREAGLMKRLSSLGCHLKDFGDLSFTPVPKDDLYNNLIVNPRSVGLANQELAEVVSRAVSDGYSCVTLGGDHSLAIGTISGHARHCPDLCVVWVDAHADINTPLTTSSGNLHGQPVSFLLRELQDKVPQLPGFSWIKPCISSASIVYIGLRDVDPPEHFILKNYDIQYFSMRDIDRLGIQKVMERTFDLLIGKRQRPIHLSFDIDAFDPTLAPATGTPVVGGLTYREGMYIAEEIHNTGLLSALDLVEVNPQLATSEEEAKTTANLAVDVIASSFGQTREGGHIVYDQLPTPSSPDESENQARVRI
As to the kind of experiment: in vitro enzyme assay to detect the production of urea directly proportional to the activity of Arginase II. Note: in the data most compounds retested in dose-response had high values. As to conditions: 33.3 µM. The assay is classed as functional.

Assay [7] has as its target T4, Proteasome subunit beta (Trypanosoma cruzi) (UniProt O96673).
T4 sequence (whole entry): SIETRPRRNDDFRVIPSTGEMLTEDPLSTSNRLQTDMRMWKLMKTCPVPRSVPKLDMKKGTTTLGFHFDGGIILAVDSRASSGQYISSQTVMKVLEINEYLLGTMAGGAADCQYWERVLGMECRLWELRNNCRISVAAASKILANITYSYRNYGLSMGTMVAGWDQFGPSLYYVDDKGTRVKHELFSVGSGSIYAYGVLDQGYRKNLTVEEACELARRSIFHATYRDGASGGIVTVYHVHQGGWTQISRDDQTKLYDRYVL
As to the kind of experiment: Trypanosoma cruzi proteasome chymotrypsin-like activity (TcProtChymo) assay. Note: in the data most compounds retested in dose-response had high values. The assay is classed as functional. As to conditions: 9.37 µM.

The species named for another assay is Homo sapiens. Nature of the assay: To identify inhibition of the IFN signalling (Jak-Stat) pathway via expression of an eGFP reporter gene under the control of an IFN-stimulated response element (ISRE) containing MxA promoter. The assay is classed as functional. As to conditions: 30 µM. A general note: A reporter such as luciferase makes a cellular process visible.

In assay [8] the target is Shiga toxin 2 (Escherichia coli O157:H7) (UniProt P09385+P09386). As to the kind of experiment: E. coli 0.157:H7 Shiga Toxin SOP - stx2 screening assay. Type of assay: functional. As to conditions: 30 µM.
The target of assay [9] is T5, Tyrosyl-tRNA synthetase, putative (Trypanosoma cruzi (strain CL Brener)) (UniProt Q4DSP6).
T5 sequence (whole entry): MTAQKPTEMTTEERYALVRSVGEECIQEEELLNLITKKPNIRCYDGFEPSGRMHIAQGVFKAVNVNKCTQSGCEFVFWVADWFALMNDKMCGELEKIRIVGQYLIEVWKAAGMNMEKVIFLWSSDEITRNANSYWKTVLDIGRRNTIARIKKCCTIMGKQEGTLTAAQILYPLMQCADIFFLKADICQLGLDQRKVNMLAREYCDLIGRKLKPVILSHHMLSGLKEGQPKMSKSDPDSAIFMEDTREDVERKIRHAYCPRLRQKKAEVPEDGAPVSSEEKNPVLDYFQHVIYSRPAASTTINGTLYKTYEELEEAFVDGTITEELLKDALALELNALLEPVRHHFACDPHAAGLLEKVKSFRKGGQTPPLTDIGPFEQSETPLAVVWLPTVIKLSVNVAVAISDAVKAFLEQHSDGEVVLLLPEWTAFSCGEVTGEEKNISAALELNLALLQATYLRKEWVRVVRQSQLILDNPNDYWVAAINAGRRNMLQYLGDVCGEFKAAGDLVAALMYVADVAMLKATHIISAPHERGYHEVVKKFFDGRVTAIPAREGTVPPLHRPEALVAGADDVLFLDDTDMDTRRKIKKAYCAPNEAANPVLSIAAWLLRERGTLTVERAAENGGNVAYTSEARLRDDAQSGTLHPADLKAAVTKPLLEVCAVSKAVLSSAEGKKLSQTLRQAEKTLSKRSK
Nature of the assay: Trypanosoma cruzi tyrosyl tRNA synthetase (TcYRS) _High Tyrosine SOP. Note: in the data most compounds retested in dose-response had high values. Type of assay: functional. As to conditions: 30 µM.

Assay [10] addresses T5, Tyrosyl-tRNA synthetase, putative (Trypanosoma cruzi (strain CL Brener)). Nature of the assay: Trypanosoma cruzi tyrosyl tRNA synthetase (TcYRS) SOP. The assay is classed as functional. As to conditions: 30 µM.
Assay [11] addresses Chromo domain-containing protein 1 (Saccharomyces cerevisiae (strain ATCC 204508 / S288c) (Baker's yeast)) (UniProt P32657). As to the kind of experiment: ScCHD-1 Enzyme Inhibition Assay. Note: in the data most compounds retested in dose-response had high values. Type of assay: functional. As to conditions: 30 µM.

Molecules are shown by their SMILES. For some assays here: Results with a measured potency or affinity are listed apart.

In ChEMBL document CHEMBL3988442, “University of Dundee, Small-Polar-MMV Screening Library” (2021) one finds Percent Effect data, which are given here for five compounds.

Sequence of Chromo domain-containing protein 1 (Saccharomyces cerevisiae (strain ATCC 204508 / S288c) (Baker's yeast)) (P32657 whole entry, the tested form may be a part): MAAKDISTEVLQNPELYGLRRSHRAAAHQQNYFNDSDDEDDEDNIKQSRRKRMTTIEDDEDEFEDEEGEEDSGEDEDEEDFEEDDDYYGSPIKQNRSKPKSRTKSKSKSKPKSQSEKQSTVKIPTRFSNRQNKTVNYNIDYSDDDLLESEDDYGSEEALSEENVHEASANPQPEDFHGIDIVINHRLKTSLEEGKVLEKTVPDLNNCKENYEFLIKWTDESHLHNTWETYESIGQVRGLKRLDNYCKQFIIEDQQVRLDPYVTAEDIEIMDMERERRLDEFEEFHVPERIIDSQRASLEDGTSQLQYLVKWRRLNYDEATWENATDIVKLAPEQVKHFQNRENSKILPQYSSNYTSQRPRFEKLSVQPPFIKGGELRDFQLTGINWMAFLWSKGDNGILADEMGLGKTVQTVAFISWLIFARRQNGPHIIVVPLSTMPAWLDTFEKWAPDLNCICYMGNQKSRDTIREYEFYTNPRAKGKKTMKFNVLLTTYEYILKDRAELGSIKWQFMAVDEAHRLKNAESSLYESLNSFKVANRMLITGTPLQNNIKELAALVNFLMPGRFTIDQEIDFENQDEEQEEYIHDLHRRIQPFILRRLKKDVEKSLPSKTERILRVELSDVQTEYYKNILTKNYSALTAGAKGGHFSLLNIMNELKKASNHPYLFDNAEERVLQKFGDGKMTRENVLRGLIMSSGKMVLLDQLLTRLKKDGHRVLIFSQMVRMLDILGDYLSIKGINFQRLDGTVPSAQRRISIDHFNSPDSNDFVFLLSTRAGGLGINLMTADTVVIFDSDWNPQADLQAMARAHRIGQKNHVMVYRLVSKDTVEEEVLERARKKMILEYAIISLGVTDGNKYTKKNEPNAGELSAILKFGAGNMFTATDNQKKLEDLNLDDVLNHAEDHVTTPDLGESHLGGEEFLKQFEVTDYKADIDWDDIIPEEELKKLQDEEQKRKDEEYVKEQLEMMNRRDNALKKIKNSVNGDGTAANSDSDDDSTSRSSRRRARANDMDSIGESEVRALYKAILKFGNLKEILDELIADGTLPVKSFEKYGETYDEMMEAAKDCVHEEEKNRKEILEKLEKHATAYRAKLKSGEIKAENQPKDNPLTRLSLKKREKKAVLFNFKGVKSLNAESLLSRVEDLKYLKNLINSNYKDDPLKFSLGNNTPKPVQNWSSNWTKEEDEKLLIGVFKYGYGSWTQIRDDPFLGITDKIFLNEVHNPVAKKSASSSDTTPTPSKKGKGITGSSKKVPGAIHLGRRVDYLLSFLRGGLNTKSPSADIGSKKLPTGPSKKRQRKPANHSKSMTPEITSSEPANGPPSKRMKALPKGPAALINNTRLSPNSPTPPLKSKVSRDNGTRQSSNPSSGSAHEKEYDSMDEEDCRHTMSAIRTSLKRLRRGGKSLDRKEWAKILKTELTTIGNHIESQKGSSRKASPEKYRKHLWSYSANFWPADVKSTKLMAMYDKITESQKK
Sequence of Protein translocase subunit SecA (Escherichia coli (strain K12)) (P10408 whole entry): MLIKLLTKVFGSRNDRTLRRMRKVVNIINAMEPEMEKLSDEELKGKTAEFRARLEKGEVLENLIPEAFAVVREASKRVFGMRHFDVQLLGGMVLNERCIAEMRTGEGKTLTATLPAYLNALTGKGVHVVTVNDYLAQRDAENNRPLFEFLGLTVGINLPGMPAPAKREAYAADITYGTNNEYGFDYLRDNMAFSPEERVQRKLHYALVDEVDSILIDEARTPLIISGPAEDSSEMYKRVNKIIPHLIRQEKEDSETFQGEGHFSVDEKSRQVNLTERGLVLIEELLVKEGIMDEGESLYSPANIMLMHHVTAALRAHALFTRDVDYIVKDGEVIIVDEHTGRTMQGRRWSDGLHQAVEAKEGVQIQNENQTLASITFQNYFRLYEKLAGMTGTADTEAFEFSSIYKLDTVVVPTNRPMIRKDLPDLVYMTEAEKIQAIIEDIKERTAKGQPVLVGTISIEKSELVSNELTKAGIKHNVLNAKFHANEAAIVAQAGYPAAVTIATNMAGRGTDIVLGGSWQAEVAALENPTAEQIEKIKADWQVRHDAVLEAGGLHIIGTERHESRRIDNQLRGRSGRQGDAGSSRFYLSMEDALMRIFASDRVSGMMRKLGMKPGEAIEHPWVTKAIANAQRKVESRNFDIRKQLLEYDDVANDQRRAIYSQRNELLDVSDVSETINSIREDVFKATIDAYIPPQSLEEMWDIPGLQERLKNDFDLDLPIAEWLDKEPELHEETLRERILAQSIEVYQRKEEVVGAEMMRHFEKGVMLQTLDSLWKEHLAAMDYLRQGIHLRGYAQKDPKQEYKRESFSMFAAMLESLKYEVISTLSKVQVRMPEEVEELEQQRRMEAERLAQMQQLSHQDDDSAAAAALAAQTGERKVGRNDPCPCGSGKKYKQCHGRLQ
Sequence of Sialic acid-binding Ig-like lectin 9 (Homo sapiens) (Q9Y336 whole entry): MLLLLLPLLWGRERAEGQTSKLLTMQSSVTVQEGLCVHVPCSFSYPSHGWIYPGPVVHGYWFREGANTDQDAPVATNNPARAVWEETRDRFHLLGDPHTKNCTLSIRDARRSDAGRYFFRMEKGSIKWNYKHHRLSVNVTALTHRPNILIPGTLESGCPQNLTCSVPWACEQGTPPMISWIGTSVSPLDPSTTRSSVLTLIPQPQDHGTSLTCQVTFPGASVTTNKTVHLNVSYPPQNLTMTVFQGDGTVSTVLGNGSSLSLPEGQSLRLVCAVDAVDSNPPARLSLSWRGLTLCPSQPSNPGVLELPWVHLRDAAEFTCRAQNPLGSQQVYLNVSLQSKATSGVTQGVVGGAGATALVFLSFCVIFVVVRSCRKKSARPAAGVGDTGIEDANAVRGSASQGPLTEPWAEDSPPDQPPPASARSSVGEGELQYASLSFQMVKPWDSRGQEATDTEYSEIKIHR

Take `COc1cc(CNC(C)Cn2cccn2)cc(OC)c1OC` (stereo not given): the Percent Effect in assay [1] was 0.206%; in [2] it was 18.2%; in assay [3], -3.28%; in assay [4], 0.589%; in [5] it was -6.87%; in the assay on Trypanosoma cruzi, -7.3%. The Percent Effect in assay [6] was 4.98%; in [7], 2.87%; in the assay listed under Homo sapiens it was 29.8%; in assay [8], -15.9%; in [9] it was 7.77%; in assay [10], 14.6%. In addition, the Percent Effect in [11] is -9.78%.
As to `O=C(NC[C@]12COC[C@H]1CN(Cc1ccncc1)C2)c1ccco1`, the Percent Effect in [1] is -2.11%; in assay [2], 13.3%; in [3], -0.368%; in assay [4] it was 7.09%; in [5] it was 2.99%; in the assay on Trypanosoma cruzi, -2.17%. In addition, the Percent Effect in assay [6] is 4.43%; in assay [7], 12.8%; in the assay filed under Homo sapiens, 7.74%; in [8], -4.6%; in assay [9], 10.6%; in assay [10], 21.8%. Further, the Percent Effect in assay [11] is -2.5%.
As for `CC(C)CN1C[C@H]2C[C@H](C(=O)Nc3cccnc3)[C@@H](C1)O2`, the Percent Effect was -0.904% in [1]; 0% in assay [2]; -0.0153% in assay [3]; 7.32% in [4]; -2.44% in [5]; -7.33% in the assay with Trypanosoma cruzi. The Percent Effect in [6] was 2.87%; in [7], 15.9%; in the assay filed under Homo sapiens, -8.69%; in assay [8] it was -15.6%; in assay [9], 1.08%; in [10], 15.4%. Besides, in assay [11], the Percent Effect was found to be 2.38%.
In the case of `Cc1cc(CN2CC[C@H]3C[C@H](c4nccs4)O[C@@H]3C2)no1`, the Percent Effect is 2.63% in assay [1]; -2.7% in assay [2]; -1.08% in assay [3]; 5.99% in assay [4]; 4.06% in [5]; -1.47% in the assay with Trypanosoma cruzi. Also, the Percent Effect in assay [6] was 0.319%; in assay [7], 12.9%; in the assay listed under Homo sapiens, -4.4%; in assay [8], 3.88%; in [9], 0%; in assay [10], 0%. For the same compound, the Percent Effect in assay [11] turned out to be 7.66%.
For `COCC(=O)NC(C)Cc1cccc(OC)c1` (stereo not given), the Percent Effect is -1.72% in [1]; 13.2% in assay [2]; -2.52% in assay [3]; 3.57% in assay [4]; 6.63% in [5]; 6.77% in the assay with Trypanosoma cruzi. The Percent Effect in assay [6] was -0.383%; in assay [7] it was 11.5%; in the assay filed under Homo sapiens it was 8.48%; in [8], 24.3%; in assay [9], 10.3%; in [10] it was 21.9%. Moreover, in [11], the Percent Effect was -8.88%.
